In PubChem BioAssay AID2253 (Southern Research Specialized Biocontainment Screening …, 2010):
The campaign covered roughly 2,200 compounds. About 1,300 (59%) were called active. How the calls were made is not given here. The set was probably picked from earlier hits. A selection follows. Results with a measured potency or affinity are listed apart.

test: THP-1 cell cytotoxicity, dose response, cytotoxicity control for Salmonella PhoP regulon inhibitors, S. typhimurium screen hits (AID 2253); conditions: THP-1 viability, CellTiter-Glo luminescence, 72 h; series mostly up to 50 µM

Row | SMILES | outcome
1 | Cc1nc2c(Cl)cccc2c2c1CC(CBr)O2 (stereo not given) | inactive
2 | CN(C)CCNc1nc(-c2ccccc2)nnc1C(F)(F)F | inactive
3 | Cc1cccc(C=Nc2ccc3c(c2)oc2ccccc23)c1O | inactive
4 | CCNC(=S)NNC(=O)c1ccc(OC(F)F)cc1 | inactive
5 | Nc1nc(C2CCCCC2)cs1 | inactive
6 | COc1ccc(C2=Nc3cccc4cccc(c34)N2)cc1 | inactive
7 | O=S(=O)(NC1=NCCCCC1)c1cccs1 | inactive
8 | C=CCOc1ccc(CNc2nn[nH]n2)cc1 | inactive
9 | OCCN(Cc1ccccc1)Cc1ccc(Cl)cc1 | inactive
10 | CN(C)S(=O)(=O)Nc1ccc(C(=O)O)cc1 | inactive
11 | CC1CC(C)CN(CCCNC(=O)C2CCC(=O)N2C2CCCC2)C1 (stereo not given) | inactive
12 | CCOCC(=O)Nc1ccc(F)c(F)c1 | inactive
13 | O=C(Cn1ncc2c(=O)oc3ccccc3c21)N1CCN(c2ccccn2)CC1 | inactive
14 | Cc1ccccc1C(=O)N(C)Cc1ccccc1 | inactive
15 | CCOC(=O)c1ccc(N2CCN(c3ccc(F)cc3)CC2)c(NC(=O)Nc2cccc(OC)c2)c1 | inactive
16 | Cc1ccc2occ(/C=N/O)c(=O)c2c1 | inactive
17 | O=C(O)C1CCCN1S(=O)(=O)c1ccc2[nH]c(=O)c(=O)[nH]c2c1 (stereo not given) | inactive
18 | O=C(CSc1nnc2n(C3CCCCC3)c(=O)c3ccccc3n12)OC1CCCCC1 | inactive
19 | Cc1ccc(C(=O)NCC(=O)NCC(=O)OCC(=O)c2ccc([N+](=O)[O-])cc2)cc1 | inactive
20 | Cc1ccc(S(=O)(=O)NC2=NCN(CCOC(=O)c3ccc([N+](=O)[O-])cc3)CN2)cc1 | inactive
21 | Nc1ncncc1-c1ccc(Cl)cc1 | inactive
22 | N#Cc1c(N)nc(SCC(=O)NC2CCCCC2)c(C#N)c1-c1ccc(Cl)cc1 | inactive

Row | SMILES | outcome
23 | CCn1cc(C(=O)O)c(=O)c2cc(F)c(N3CCN(C(=S)NC(=O)c4cccc(C)c4)CC3)cc21 | inactive
24 | CN1/C(=C/C=N/NC(=O)c2ccc([N+](=O)[O-])cc2)C(C)(C)c2ccccc21 | inactive
25 | COc1cc(C)ccc1OCCCOc1ccccc1Br | inactive
26 | O=C(COc1ccc(Br)cc1Cl)NC(=O)NCc1ccccc1 | inactive
27 | Clc1ccc(OCCn2ccnc2)c(Br)c1 | inactive
28 | CC(C)Oc1cccc(C(=O)NC(=S)Nc2ccccc2)c1 | inactive
29 | Cc1cc(C)c(NC(=S)NC(=O)c2ccc(-c3ccccc3)cc2)c(C)c1 | inactive
30 | Nc1cc(=O)[nH]c(=S)n1-c1cccc(C(F)(F)F)c1 | inactive
31 | Cn1cc(-c2nnnn2-c2cccc(C(F)(F)F)c2)c(C(F)(F)F)n1 | inactive
32 | Cc1ccc(/C=C/c2nnc(-c3ccc(C)cc3)o2)cc1 | inactive
33 | COc1ccc(OC)c(NC(=O)c2ccccc2NS(=O)(=O)c2cccc3cccnc23)c1 | inactive
34 | O=C(CSc1ncn[nH]1)Nc1cccc2ccccc12 | inactive
35 | COc1ccc(CCN2CC3=C(C2=O)C(c2ccccc2)NC(=O)N3C)cc1OC (stereo not given) | inactive
36 | Cc1ccc(C(=O)COC(=O)CNS(=O)(=O)c2ccccc2)cc1[N+](=O)[O-] | inactive
37 | O=C(Cc1ccc(Cl)cc1)NNS(=O)(=O)c1ccc([N+](=O)[O-])cc1 | inactive
38 | O=C(N[C@H](CO)[C@H](O)c1ccc([N+](=O)[O-])cc1)C(Cl)Cl | inactive
39 | COc1ccc2nc(-c3ccccc3)cc(OC)c2c1 | inactive
40 | Cc1nc2ccccc2c(=O)n1/N=C/c1ccc(N(C)C)cc1 | inactive
41 | Cc1ccc(-c2n[nH]c(=S)n2/N=C/c2cc3c(cc2[N+](=O)[O-])OCO3)cc1 | inactive
42 | CN(C)c1ccc(/C=N/c2cc(-c3ccccc3)nn2-c2ccccc2)cc1 | inactive
43 | CO[C@@]1(NC(=O)C2SC(=C(C(N)=O)C(=O)O)S2)C(=O)N2C(C(=O)O)=C(CSc3nnnn3C)CS[C@@H]21 (stereo not given in full) | inactive
44 | CCCn1nnc(NC(=O)c2ccc(Br)o2)n1 | inactive

Row | SMILES | outcome
45 | FC(F)(F)c1cc(C(F)(F)F)c2ccc(Oc3ccccc3)nc2n1 | inactive
46 | Cc1ccc(NS(=O)(=O)c2ccccc2)c2c1CC(C)(C)O2 | inactive
47 | O=C1N=c2ccccc2=C1c1[nH]c(=S)[nH]c1O | inactive
48 | Cc1ccc(Nc2nc(N)nc(CC#N)n2)cc1 | inactive
49 | C=CCn1c(SCC(=O)Nc2nnc(CC)s2)nnc1-c1cccnc1 | inactive
50 | O=C(COC(=O)c1cn(-c2ccccc2)nc1-c1ccccc1)c1cccc([N+](=O)[O-])c1 | inactive
51 | O=C(c1cn(-c2ccccc2)nc1-c1cccnc1)N1CCCCC1 | inactive
52 | c1ccc(CSc2snnc2-c2ccccc2)cc1 | inactive
53 | [O-]/[N+](=C\c1ccncc1)c1ccccc1 | inactive
54 | BrC(=C\c1ccccc1)/C=N/N1CCN(c2ccccn2)CC1 | inactive
55 | COC(=O)c1sc2ccccc2c1-n1cccc1C(=O)C(=O)Nc1ccc(Cl)cc1 | inactive
56 | O=C1CCCc2c1cc(C(=O)NCc1ccco1)c(=O)n2-c1ccc(Cl)cc1 | inactive
57 | CC(=O)c1cccc(NC(=O)NCc2ccco2)c1 | inactive
58 | CCCCN(C)C(=O)c1cn(C)c2ccc(S(=O)(=O)N(C)C)cc2c1=O | inactive
59 | CO[C@H]1/C=C/O[C@@]2(C)Oc3c(C)c(O)c4c(O)c(c(C=NN5CCN(C)CC5)c(O)c4c3C2=O)NC(=O)/C(C)=C\C=C\[C@H](C)[C@H](O)[C@@H](C)[C@@H](O)[C@@H](C)[C@H](OC(C)=O)[C@@H]1C | inactive
60 | O=Cc1cccn1Cc1ccccc1[N+](=O)[O-] | inactive
61 | COC(=O)C1C(=O)C=C(N2CCOCC2)CC1(C)C (stereo not given) | inactive
62 | O=c1c2oc3ccccc3c2ncn1Cc1ccc(Cl)cc1 | inactive
63 | CSc1nnc(NC(=O)CCc2ccccc2)s1 | inactive
64 | CN1CCCC(OC(=O)CCCC(=O)OC2CCCN(C)C2)C1 (stereo not given) | inactive
65 | O=C(Oc1ccc[nH]c1=O)c1cc([N+](=O)[O-])cc([N+](=O)[O-])c1 | inactive
66 | Cc1ccc2nc(C(F)OC(F)(F)F)[nH]c2c1 (stereo not given) | inactive

Row | SMILES | outcome
67 | CC(C)Cc1nc2ccc(N)cc2[nH]1 | inactive
68 | O=C(O)CCC(=O)NCC1OCCc2ccccc21 (stereo not given) | inactive
69 | CCn1cc(C(=O)O)c(=O)c2cc(OC)ccc21 | inactive
70 | O=C(CSc1nc2[nH]ncc2c(=O)[nH]1)N1CCCCC1 | inactive
71 | C#CCOc1ccc(Cl)cc1/C=N/O | inactive
72 | CC1CCCCN1Cc1cnc(Cl)s1 (stereo not given) | inactive
73 | CCN(CC)S(=O)(=O)c1cccc(C(=O)NC(Cc2c[nH]c3ccccc23)c2nnc3n2CCC3)c1 (stereo not given) | inactive
74 | O=C(N/N=C/c1ccco1)c1cccc(S(=O)(=O)Nc2ccccc2Cl)c1 | inactive
75 | CC(=O)Oc1ccc(C(=O)[C@H]2[C@H]3C(=O)N(c4ccc5ccccc5c4)C(=O)[C@H]3[C@@H]3C=CC=NN32)cc1 | inactive
76 | O=C(CSc1nnc2c(Cl)cc(Cl)cn12)NC1CCS(=O)(=O)C1 (stereo not given) | inactive
77 | O=C(CSc1nnc(-c2ccccc2)n1-c1ccc(Cl)cc1)NC1CCS(=O)(=O)C1 (stereo not given) | inactive
78 | COc1cccc(-c2nnc(SCC(=O)Nc3ccc(OC)c(OC)c3)n2N)c1 | inactive
79 | COc1ccc(-c2ccc3c(N)c(C(=O)c4cccc(OC)c4)sc3n2)cc1 | inactive
80 | COc1ccc(NC(=O)CCNS(=O)(=O)c2ccc3c(c2)CCC(=O)N3)cc1 | inactive
81 | O=c1[nH]c2ccccc2n2c(=S)[nH]nc12 | inactive
82 | CCn1ncc(/C=C/C(=O)NCc2cn(C)nc2C)c1C | inactive
83 | COc1ccc(C(=O)N2CCN(C(=O)c3ccco3)CC2)cc1OC | inactive
84 | COc1ccc(OC)c(S(=O)(=O)N(C)CC(=O)N2CCc3ccccc3C2)c1 | inactive
85 | Nc1nc(CSc2nc3ccccc3[nH]2)nc(N2CCOCC2)n1 | inactive
86 | Cc1cc(-c2csc(NC(=O)c3ccccc3C(F)(F)F)n2)c(C)n1Cc1ccccc1 | inactive
87 | O=C(NC1CCCC1)c1ccc(Cl)s1 | inactive
88 | O=C(OCc1nnc(-c2ccccc2)o1)c1ccc(S(=O)(=O)NCc2ccco2)cc1 | inactive

Row | SMILES | outcome
89 | COC(=O)c1cccc(NC(=O)CCCOc2ccccc2)c1 | inactive
90 | O=C(Cn1nc(Cc2cccnc2)c2ccccc2c1=O)NCc1ccc2c(c1)OCO2 | inactive
91 | COC(=O)c1ccccc1NC(=O)NCc1ccc2c(c1)OCO2 | inactive
92 | CC(C)(C)c1ccc(C2CC2C(=O)N/N=C\c2cc3ccccc3nc2Cl)cc1 (stereo not given) | inactive
93 | CCn1c(SCC(=O)N2CCCCC2)nc(O)cc1=O | inactive
94 | O=C(NCc1cccnc1)c1cc2ccccc2oc1=O | inactive
95 | CCCc1cc(C(=O)Cc2ccc(C(=O)OCC)o2)c(O)cc1O | inactive
96 | CCOC(=O)N1CCN(c2nc(C)c3c(n2)CCCC3=O)CC1 | inactive
97 | CCCCn1c(-c2ccccc2)nc2c(=O)n(C)c(=O)[nH]c21 | inactive
98 | CCN(CC)CCNC(=O)c1cn(CC)c2cc(N3CCN(C(=O)c4ccco4)CC3)c(F)cc2c1=O | inactive
99 | O=C1C2CCCN2c2ccc(S(=O)(=O)N3CCOCC3)cc2N1Cc1ccccc1F (stereo not given) | inactive
100 | Cc1ccc(Oc2ccc3c(c2)C(=O)N(c2ccc(S(=O)(=O)Nc4nccs4)cc2)C3=O)cc1 | inactive
101 | CCCS(=O)(=O)N1CCCC(C(=O)N2CCN(c3ccccn3)CC2)C1 (stereo not given) | inactive
102 | N=c1scc(-c2ccccc2)n1/N=C/c1ccco1 | inactive
103 | CCCCn1c(O)c(C(CC)=Nc2ccc3c(c2)CCC3)c(=O)[nH]c1=O | inactive
104 | Cc1cccc(-n2c(N)cc(=O)[nH]c2=S)c1 | inactive
105 | O=C(O)C1CC=CCC1C(=O)NC12CC3CC(CC(C3)C1)C2 (stereo not given) | inactive
106 | COC(=O)c1cc(C#N)c(Oc2ccccc2OC)nc1C | inactive
107 | CN(CCO)Cc1csc2ccc(Br)cc12 | inactive
108 | CCn1c(CNC(=O)c2cccc(C)c2)nc2ccccc21 | inactive
109 | Cc1ccc(C)n1-c1cc([N+](=O)[O-])ccc1-n1ccnc1 | inactive
110 | Nc1c(-c2ccccc2)cnn1-c1cccc([N+](=O)[O-])c1 | inactive
